Data from a collection of fitness landscapes (doi:10.1016/j.celrep.2020.107928).
Over roughly 81,000 sequences, “one-hybrid fitness for binding NBS DNA” has its median near -0.1; the highest 2% begin near 0.36. Many of the other results were omitted from the sample, so the highest values are more common in it than they were.

B1: Caulobacter ParB omega fusion; a variant is named by its letters at X, in order, B8GW30 (parent)
chain: MESVVVGEPGMSEGRRGLGRGLSALLGEVDAAPAQAPGEQLGGSREAPIEILQRNPDQPRRTFREEDLEDLSNSIREKGVLQPILVRPSPDTAGEYQIVAGERAWRAAQRAGLKTVPIMVRELDDLAVLEIGIIENVQRADLNVLEEALSYKVLMEKFERTQENIAQTIGKSXSHVANXMRLLXLPDEVQSYLVSGELTAXHARAIAAAADPVALAKQIIEGGLSVRETEALARKAPNLSAGKSKGGRPPRVKDTDTQALESDLSSVLGLDVSIDHRGSTGTLTITYATLEQLDDLCNRLTRGI

Variants of: B1
Test: one-hybrid fitness for binding NBS DNA (the Noc-binding site; scaled: cognate 1, non-cognate 0); higher = stronger binding
Conditions: with NBS DNA site
Outline: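 In E. coli USO, a HIS3 reporter with its site placed 19 bp from the promoter was used to select Caulobacter ParB variants randomised at four specificity codons. Growth lasted 48 hours at 37°C on histidine-free M9 containing 0.1 mM IPTG and 5 mM 3-AT. Fitness was taken as the log change in variant-to-wild-type read ratio from Illumina sequencing of pre- and post-selection plasmids, rescaled between the non-cognate and cognate sites.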

| Variant | one-hybrid fitness for binding NBS DNA |
| --- | --- |
| QVPT | ≤ 0.2 |
| QVHS | 0.296 |
| QVYT | 0.268 |
| QVNH | ≤ 0.2 |
| QVRT | 0.56 |
| QVHT | 0.373 |
| QVNT | 0.44 |
| QVHP | ≤ 0.2 |
| QVDT | ≤ 0.2 |
| VWQD | ≤ 0.2 |
| RNQS | 0.281 |
| FLHG | ≤ 0.2 |
| RSTN | ≤ 0.2 |
| RATR | 0.43 |
| RITD | ≤ 0.2 |
| RSTP | ≤ 0.2 |
| RITP | ≤ 0.2 |
| RTTF | ≤ 0.2 |
| RTTR | 0.571 |
| RATN | ≤ 0.2 |
| RITR | 0.437 |
| RATP | ≤ 0.2 |
| RSTR | 0.447 |
| RTTQ | ≤ 0.2 |

| Variant | one-hybrid fitness for binding NBS DNA |
| --- | --- |
| PCDK | ≤ 0.2 |
| FRRH | ≤ 0.2 |
| RLSY | ≤ 0.2 |
| INTS | ≤ 0.2 |
| LHDW | ≤ 0.2 |
| TECL | ≤ 0.2 |
| SMQN | ≤ 0.2 |
| TDVE | ≤ 0.2 |
| RLTY | ≤ 0.2 |
| RKTN | ≤ 0.2 |
| RRTF | ≤ 0.2 |
| RRTR | 0.75 |
| RKTK | ≤ 0.2 |
| RRTC | 0.314 |
| RHTK | ≤ 0.2 |
| RHTR | 0.459 |
| RLTR | 0.443 |
| RLTQ | ≤ 0.2 |
| RKTR | 0.602 |
| RHTG | ≤ 0.2 |
| RNPQ | ≤ 0.2 |
| MEAC | ≤ 0.2 |
| CITN | ≤ 0.2 |
| YDAI | ≤ 0.2 |

| Variant | one-hybrid fitness for binding NBS DNA |
| --- | --- |
| TGAY | ≤ 0.2 |
| NFLN | ≤ 0.2 |
| CWAR | ≤ 0.2 |
| PSCM | ≤ 0.2 |
| QDAF | ≤ 0.2 |
| APPH | ≤ 0.2 |
| CTYS | ≤ 0.2 |
| ATYE | ≤ 0.2 |
| RCTR | 0.534 |
| RMTR | 0.446 |
| RMTH | ≤ 0.2 |
| RPTR | ≤ 0.2 |
| RFTR | 0.298 |
| RMTP | ≤ 0.2 |
| FPHC | ≤ 0.2 |
| CSFN | ≤ 0.2 |
| QSVR | 0.379 |
| QSVN | ≤ 0.2 |
| QCVR | 0.48 |
| QSVD | ≤ 0.2 |
| QPVR | 0.377 |
| QPVN | ≤ 0.2 |
| QGVR | ≤ 0.2 |
| QDVR | ≤ 0.2 |

| Variant | one-hybrid fitness for binding NBS DNA |
| --- | --- |
| QPVH | ≤ 0.2 |
| RICA | ≤ 0.2 |
| IIHR | ≤ 0.2 |
| TNLI | ≤ 0.2 |
| SPSF | ≤ 0.2 |
| FYQC | ≤ 0.2 |
| GTTP | ≤ 0.2 |
| QPER | ≤ 0.2 |
| QCER | 0.438 |
| QHER | 0.288 |
| QTEN | ≤ 0.2 |
| QIER | 0.219 |
| QTEP | ≤ 0.2 |
| QRER | 0.637 |
| QTER | 0.458 |
| QSER | 0.285 |
| SKCT | ≤ 0.2 |
| HAHK | ≤ 0.2 |
| QAQC | ≤ 0.2 |
| VFIG | ≤ 0.2 |
| QCSC | ≤ 0.2 |
| QCSN | ≤ 0.2 |
| QPSN | ≤ 0.2 |
| QRSH | 0.522 |

| Variant | one-hybrid fitness for binding NBS DNA |
| --- | --- |
| QSSC | ≤ 0.2 |
| QCSH | 0.272 |
| QSSH | ≤ 0.2 |
| QCSM | ≤ 0.2 |
| QRSN | 0.366 |
| QRSM | 0.374 |
| QPSM | ≤ 0.2 |
| QRSC | 0.366 |
| YCVT | ≤ 0.2 |
| ANMM | ≤ 0.2 |
| GNYC | ≤ 0.2 |
| KFHF | ≤ 0.2 |
| LSDV | ≤ 0.2 |
| QMHF | ≤ 0.2 |
| GKLV | ≤ 0.2 |
| PMVT | ≤ 0.2 |
| VREL | ≤ 0.2 |
| QRSQ | 0.434 |
| QRSS | 0.659 |
| QRSP | ≤ 0.2 |
| QPSQ | ≤ 0.2 |
| QRSD | 0.208 |
| QCSQ | 0.271 |
| MSPC | ≤ 0.2 |

| Variant | one-hybrid fitness for binding NBS DNA |
| --- | --- |
| KWCV | ≤ 0.2 |
| LAAG | ≤ 0.2 |
| HYQF | ≤ 0.2 |
| QSFR | 0.37 |
| QSFN | ≤ 0.2 |
| QCFR | 0.517 |
| QPFR | ≤ 0.2 |
| QSFH | ≤ 0.2 |
| QDFR | ≤ 0.2 |
| FCHW | ≤ 0.2 |
| TICV | ≤ 0.2 |
| LGEA | ≤ 0.2 |
| FLQL | ≤ 0.2 |
| LSCN | ≤ 0.2 |
| HMKT | ≤ 0.2 |
| TSIM | ≤ 0.2 |
| LVHF | ≤ 0.2 |
| QKDC | ≤ 0.2 |
| QCYC | 0.204 |
| QTDC | ≤ 0.2 |
| QCRC | 0.512 |
| QKYC | ≤ 0.2 |
| QKRC | 0.425 |
| QTYC | ≤ 0.2 |

| Variant | one-hybrid fitness for binding NBS DNA |
| --- | --- |
| QMDC | ≤ 0.2 |
| QMRC | 0.406 |
| QPRC | ≤ 0.2 |
| QTRC | 0.548 |
| QMYC | ≤ 0.2 |
| PNKD | ≤ 0.2 |
| RLIW | ≤ 0.2 |
| CRYF | ≤ 0.2 |
| IAWR | ≤ 0.2 |
| GMPT | ≤ 0.2 |
| VMEC | ≤ 0.2 |
| LQWD | ≤ 0.2 |
| PYKF | ≤ 0.2 |
| ENTG | ≤ 0.2 |
| QSRC | 0.374 |
| QREC | 0.22 |
| QRRC | 0.489 |
| QSDC | ≤ 0.2 |
| QRYC | 0.296 |
| QSYC | ≤ 0.2 |
| IMYD | ≤ 0.2 |
| YWMG | ≤ 0.2 |
| DRAT | ≤ 0.2 |
| NRAT | ≤ 0.2 |

| Variant | one-hybrid fitness for binding NBS DNA |
| --- | --- |
| QPFT | ≤ 0.2 |
| QSFT | 0.315 |
| QCFT | 0.424 |
| QRFT | 0.723 |
| QRAT | 0.797 |
| RWNW | ≤ 0.2 |
| MQNW | ≤ 0.2 |
| DCWS | ≤ 0.2 |
| TDLC | ≤ 0.2 |
| NLFC | ≤ 0.2 |
| PGYI | ≤ 0.2 |
| MRFG | ≤ 0.2 |
| SRKF | ≤ 0.2 |
| PKCF | ≤ 0.2 |
| VYYR | ≤ 0.2 |
| QSKG | 0.302 |
| QCKG | 0.377 |
| QPKG | ≤ 0.2 |
| QIKG | ≤ 0.2 |
| QRVG | 0.232 |
| QTVG | ≤ 0.2 |
| QRKG | 0.485 |
| QTIG | ≤ 0.2 |
| QTKG | 0.503 |

| Variant | one-hybrid fitness for binding NBS DNA |
| --- | --- |
| KESF | ≤ 0.2 |
| IFWR | ≤ 0.2 |
| KAHR | ≤ 0.2 |
| AQIS | ≤ 0.2 |
| RGNV | ≤ 0.2 |
| HSPH | ≤ 0.2 |
| WDHG | ≤ 0.2 |
| KMKY | ≤ 0.2 |
| QYVQ | 0.313 |
| QYRQ | 0.435 |
| QYCQ | ≤ 0.2 |
| QYSQ | ≤ 0.2 |
| QYNQ | ≤ 0.2 |
| QYKQ | 0.394 |
| RSEI | ≤ 0.2 |
| SPTR | ≤ 0.2 |
| RTDY | ≤ 0.2 |
| RPKY | ≤ 0.2 |
| RTVY | ≤ 0.2 |
| RTKD | ≤ 0.2 |
| RTVH | ≤ 0.2 |
| RTKY | 0.418 |
| RTVS | 0.39 |
| RTYY | ≤ 0.2 |

| Variant | one-hybrid fitness for binding NBS DNA |
| --- | --- |
| RTRY | 0.38 |
| RTKH | 0.651 |
| RTVP | ≤ 0.2 |
| RTVN | ≤ 0.2 |
| QFSY | ≤ 0.2 |
| LCCW | ≤ 0.2 |
| SFAL | ≤ 0.2 |
| PWTQ | ≤ 0.2 |
| SYNN | ≤ 0.2 |
| PQEL | ≤ 0.2 |
| MDPA | ≤ 0.2 |
| QCMN | ≤ 0.2 |
| FPNL | ≤ 0.2 |
| PFHL | ≤ 0.2 |
| LLMP | ≤ 0.2 |
| FGTY | ≤ 0.2 |
| RTKP | ≤ 0.2 |
| RTKN | 0.3 |
| RTKS | 0.622 |
| ANHS | ≤ 0.2 |
| KTVT | ≤ 0.2 |
| KTKT | 0.396 |
| KTDT | ≤ 0.2 |
| KTRT | 0.44 |

| Variant | one-hybrid fitness for binding NBS DNA |
| --- | --- |
| KTYT | ≤ 0.2 |
| KTFT | ≤ 0.2 |
| HMYT | ≤ 0.2 |
| SGID | ≤ 0.2 |
| QDWR | ≤ 0.2 |
| DLYM | ≤ 0.2 |
| MQVF | ≤ 0.2 |
| PLIS | ≤ 0.2 |
| QHVY | ≤ 0.2 |
| QCKY | 0.59 |
| QCVY | ≤ 0.2 |
| QIKD | ≤ 0.2 |
| QIKP | ≤ 0.2 |
| QSKY | 0.517 |
| QPKY | ≤ 0.2 |
| QSVY | ≤ 0.2 |
| QHQY | ≤ 0.2 |
| QIKY | 0.364 |
| QHKY | 0.529 |
| QGKY | ≤ 0.2 |
| GTNT | ≤ 0.2 |
| RTRV | 0.288 |
| PYEG | ≤ 0.2 |
| AMAG | ≤ 0.2 |

| Variant | one-hybrid fitness for binding NBS DNA |
| --- | --- |
| PRCC | ≤ 0.2 |
| MKRL | ≤ 0.2 |
| GLHC | ≤ 0.2 |
| WTLT | ≤ 0.2 |
| YTVE | ≤ 0.2 |
| QKNY | 0.26 |
| QTKY | 0.658 |
| QMKY | 0.516 |
| QTVY | ≤ 0.2 |
| QKKY | 0.498 |
| QMPY | ≤ 0.2 |
| QMVY | ≤ 0.2 |
| QTIY | ≤ 0.2 |
| QAKY | 0.531 |
| QKVY | ≤ 0.2 |
| QAVY | ≤ 0.2 |
| QANY | ≤ 0.2 |
| VVSE | ≤ 0.2 |
| LAWC | ≤ 0.2 |
| RNCT | ≤ 0.2 |
| SKAC | ≤ 0.2 |
| MVPR | ≤ 0.2 |
| EELK | ≤ 0.2 |
| TSEY | ≤ 0.2 |

| Variant | one-hybrid fitness for binding NBS DNA |
| --- | --- |
| HMMA | ≤ 0.2 |
| CPSC | ≤ 0.2 |
| TSCN | ≤ 0.2 |
| GRQR | ≤ 0.2 |
| QLKY | 0.46 |
| QLHY | ≤ 0.2 |
| QLVY | ≤ 0.2 |
| KCDL | ≤ 0.2 |
| SRHH | ≤ 0.2 |
| QQPA | ≤ 0.2 |
| QQQA | 0.357 |
| QQDA | 0.25 |
| QQNA | 0.421 |
| QQHA | 0.384 |
| QQAA | 0.347 |
| QQIA | ≤ 0.2 |
| QQSA | 0.37 |
| QQLA | 0.294 |
| QQVA | 0.271 |
| QQKA | 0.628 |
